The list is not random: actives were taken first. Their share in the collection is about 1.7%.
Measles CPE: protection of cells from measles virus; Measles virus-infected cells, CPE protection, absorbance; protection (pct of control), % at 4 µM; 140,000 tested, 1.5% active; in the data active means protection mostly above about 24%, no sharp cut-off; inactive means mostly below about 26%
Smad3 inh: inhibitors of human Smad3 transcription factor binding; 88,000 tested, 0.29% active; inhibition, % at 25 µM; P84022; AID 630; TR-FRET Smad3/Dy647-FoxH1 peptide binding, europium anti-His;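 active means compounds that reduce the energy-transfer binding signal between the protein and its labelled peptide by more than half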;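 further: 0% = Smad3 plus labelled peptide maximal FRET and 100% = peptide-only background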
Target sequence (P84022 whole entry, looked up): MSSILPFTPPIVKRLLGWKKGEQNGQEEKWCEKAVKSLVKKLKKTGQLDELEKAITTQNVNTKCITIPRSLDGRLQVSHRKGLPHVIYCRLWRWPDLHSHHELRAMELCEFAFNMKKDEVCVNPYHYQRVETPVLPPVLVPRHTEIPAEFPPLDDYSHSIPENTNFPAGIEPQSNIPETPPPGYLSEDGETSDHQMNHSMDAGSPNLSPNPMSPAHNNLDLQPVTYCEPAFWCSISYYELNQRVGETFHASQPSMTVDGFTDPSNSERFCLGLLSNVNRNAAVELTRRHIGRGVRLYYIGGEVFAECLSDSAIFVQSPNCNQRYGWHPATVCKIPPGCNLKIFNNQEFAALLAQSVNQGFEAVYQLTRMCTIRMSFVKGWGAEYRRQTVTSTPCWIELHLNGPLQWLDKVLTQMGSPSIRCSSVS
MT1-MMP txn act: MT1-MMP promoter transcription activation. HT1080 MT1-MMP promoter luciferase reporter, luminescence, overnight; hits give high values. activation factor at 10 µM. 86,000 tested, 0.16% active;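 active means activation factor of at least 2 for MT1-MMP transcription at 10 µM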
Active calls of the source: *; x = no result given.

SMILES	Measles CPE	Smad3 inh	MT1-MMP txn act
COc1cccc(-c2nnc(SCC(N)=O)n2-c2ccc(Cl)cc2)c1	57*	-5	1
Brc1ccc(N=C(c2ccccc2)c2ccncc2)cc1	4	x	x
CC(C)c1ccccc1OCC(=O)NCC(c1cccs1)N1CCOCC1 (stereo not given)	29*	3	0.9
COC(=O)N1[C@H](C)C=C[C@]1(Cc1ccccc1)C(=O)NCc1ccc(N(C)C)cc1	x	x	1
COc1ccccc1/C=C/C=N/n1c(-c2ccc(C)cc2)n[nH]c1=S	8	x	x
COc1ccc(/C=C/c2nnc(NC(=O)CSc3ccc(Cl)cc3)s2)cc1	3	x	x
CC1(C)CC(=O)c2c(O)cc(O)cc2O1	9	5	1
O=c1cc(N=Nc2ccc(O)cc2)[nH]c(=O)[nH]1	x	6	x
Cc1cc(C(=O)COC(=O)C2=NNC(=O)CC2)c(C)n1-c1ccccc1	8	-21	1
Clc1cc(Cl)c2nc(N3CCCC3)sc2c1	x	-1	1.5
CC(=O)Nc1ccc(S(=O)(=O)NCCSCc2ccc(Cl)cc2Cl)cc1	3	x	x
CCOC(=O)C(NCCCCl)c1ccccc1 (stereo not given)	6	13	1.2
Cc1ccccc1S(=O)(=O)O[C@@H]1NS(=O)(=O)c2ccccc21	x	-1	x
CC(C)Cc1c(O)nc(SCCN2CCOCC2)[nH]c1=O	72*	4	1
O=C1c2ccccc2[C@@H]([C@H]2c3ccccc3C(=O)c3cc(Br)ccc32)c2ccc(Br)cc21	x	-12	x
Cc1cc(C(=O)CSc2n[nH]c(N)n2)c(C)n1-c1ccccc1	26*	x	x
COc1cc([N+](=O)[O-])ccc1NC(=O)Cc1ccc(F)cc1	5	x	x
Cc1cccc(CC2SC(N3CCN(c4ccccc4)CC3)=NC2=O)c1 (stereo not given)	14	x	x
O=C(NCC(c1cccs1)N1CCOCC1)c1ccc(Br)o1 (stereo not given)	2	-3	0.6
O=C(/C=C/c1ccc([N+](=O)[O-])cc1)Nc1cccnc1	2	x	x
Cc1ccc(NC(=O)COC(=O)c2ccc3c(c2)NC(=O)C2CCCN32)cc1 (stereo not given)	10	-4	1.1
C/C(CC/C(C)=N/O)=N\O	x	16	x
CC1(C(=O)OCC(=O)c2c[nH]c3ccccc23)CC1(Cl)Cl (stereo not given)	20	x	x
CN(C)CCCOC(=O)COc1ccc(C(C)(C)C)cc1	25*	x	x
COc1cc(C)c(C)cc1S(=O)(=O)N1CCCCC1c1cccnc1 (stereo not given)	51*	6	1.2
SMILES	Measles CPE	Smad3 inh	MT1-MMP txn act
O=C(CSc1nc2ccccc2o1)Nc1ccc(Cl)cc1	26*	0	1.2
Cc1ccc(C(=O)CSc2nnc(-c3ccccc3)o2)cc1	19	5	1.2
O=C1c2ccccc2NC2CCCCCN12 (stereo not given)	11	9	1
Cc1cc(C)n2nc(C(=O)NCc3ccccc3)cc2n1	43*	5	1
Cn1ncc2c(Nc3ccccc3Br)ncnc21	x	-5	1
COC(=O)[C@@]1(Cc2ccccc2)[C@H]2c3cc(C(=O)N4CCCC4)n(Cc4cc(F)cc5c4OCOC5)c3C[C@H]2CN1C(=O)c1ccccc1	x	x	1.2
COC(=O)[C@@]1(Cc2ccc(OC)cc2)[C@H]2c3cc(C(=O)N(C)C)n(Cc4cc(C)n(C)n4)c3C[C@H]2CN1C(=O)c1ccccc1	x	x	1.1
Cc1ccccc1NCC(=O)N/N=C/C(Br)=C/c1ccccc1	10	5	1.2
CN(C)CCOc1ccccc1Cc1ccccc1	44*	3	1.1
O=C(Cc1ccccc1)Nc1nc(-c2cccs2)cs1	62*	-6	1.2
C=CC[C@@H](C(=O)O)c1ccccc1	x	-7	x
COc1ccc(CCNC(=O)C2CCN(S(=O)(=O)c3cccc4nsnc34)CC2)cc1OC	5	4	1.2
Cc1nn(C2CCS(=O)(=O)C2)c(Cl)c1/C=C/C(=O)OCC(=O)c1cc(C)n(-c2ccc(F)cc2)c1C (stereo not given)	46*	x	x
COC(=O)c1nc(NC(=O)c2ccc(Br)cc2)n[nH]1	4	4	1.2
c1ccc(CCn2nnnc2CN2CCCc3ccccc32)cc1	16	12	1.2
COC(=O)[C@@H]1C2CCC(C(=O)Nc3ccccc3)(CC2)[C@@H]1C(=O)OC	48*	0	1.2
O=C(COC(=O)c1cc(S(=O)(=O)N2CCOCC2)cs1)c1ccccc1	51*	-2	1.1
O=C(O)[C@@H]1[C@H]2O[C@H]([C@@H](Br)[C@H]2Br)[C@@H]1C(=O)O	x	0	x
COC(=O)c1cc(Br)c(=O)n(Cc2ccc(C(=O)O)cc2)c1	32*	2	1
Cc1ccc(CNc2cnn(C34CC5CC(CC(C5)C3)C4)c(=O)c2Cl)cc1	7	x	x
CN1[C@@H]2CC(OC(=O)[C@@H](CO)c3ccccc3)C[C@H]1[C@H]1O[C@H]12 (stereo not given in full)	x	-12	x
Cc1ccsc1/C=N/NC(=O)Cn1cnc2ccccc21	21	x	x
Cc1ccc(NS(=O)(=O)c2ccc(CCC(=O)NCCCOC(C)C)cc2)cc1	25*	x	x
Cc1ccc(N2C(=O)[C@@H]3Cc4ccccc4CN3C2=O)cc1	10	-4	1.2
CCCNS(=O)(=O)c1cccc(C(=O)NC2CCCc3ccccc32)c1 (stereo not given)	41*	x	x
SMILES	Measles CPE	Smad3 inh	MT1-MMP txn act
CC(=O)Nc1ccc(/C=N/OCC(=O)Nc2ccc(C)cc2)cc1	38*	x	x
OC(COCc1cccs1)CN1CCN(c2ccccc2Cl)CC1 (stereo not given)	20	x	x
c1cc(NNc2cccc(-c3nn[nH]n3)c2)cc(-c2nn[nH]n2)c1	x	11	x
S=C1NCN2CCN(CC2)CNC(=S)C(=S)NCN2CCN(CC2)CNC1=S	x	11	x
CC(=O)OCC(=O)[C@@]12OC(C)(C)O[C@@H]1C[C@H]1[C@H]3CC=C4C[C@@H](O)CC[C@]4(C)[C@@H]3CC[C@@]12C	x	98*	x
C=CCn1c(-c2cccnc2)n[nH]c1=S	19	x	x
C=CCN=c1scc(-c2ccccc2)n1/N=C/c1ccccn1	50*	x	x
Brc1ccc(-c2csc(/N=C/N3CCOCC3)n2)cc1	6	-9	1.1
C=CCn1c(C)cc(C(=O)COc2nncc3ccccc23)c1C	46*	-2	1.2
Cc1noc(C)c1COc1cccc(C(=O)OCC(=O)NC(=O)c2ccc(OC(F)F)cc2)c1	9	x	x
Cc1cc(N)n(-c2ccccc2)n1	5	x	x
CC(C)c1cccc2nc3c(c(C(C)(C)C)c12)Cn1c-3cccc1=O	x	x	1.1
O=C(Cc1ccc([N+](=O)[O-])cc1)Nc1cccc(C(F)(F)F)c1	73*	x	x
O=C(Nc1ccc(Br)cc1F)C1CCCN(S(=O)(=O)c2cnc[nH]2)C1 (stereo not given)	9	-9	1.2
CCC1=C2CC[C@H]3C(=O)NC(=O)[C@H]3[C@H]2[C@@]2(C)C(=O)N(CC3CC3)C(=O)N2C1=O	x	x	1.1
COc1c(O)ccc2c1CN1CCc3cc4c(cc3[C@@H]1C2)OCO4	x	2	x
O=C(CN1CCN(c2ccccc2)CC1)Nc1ccccc1Sc1ccccc1	14	x	x

Screens as filed in PubChem BioAssay.
